In the library only some 19% were active in any assay of this set; here they are far more common.
IL1B secr inh: inflammasome signaling inhibition, IL-1 beta readout; hit rate 4.7% among 360,000; activity change, % at 57.5 µM; THP-1 LPS/ATP IL-1B secretion, AlphaLISA, 16 h; stronger effect = lower value; AID 743279; in the data active means activity change below about -50%; inconclusive means mostly about -30% to -49%
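Secreted IL-1B measured by AlphaLISA bead assay after 16 h compound exposure of THP-1 cells; compounds (final up to 57.5 uM) added 1 h before LPS (250 ng/mL) and ATP (1.25 mM) stimulation; lower signal means less secretion.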
DT40 TDP1 CPT: growth inhibition of DT40 Tdp1-/-;hTDP1 cells with camptothecin (screen for TDP1 inhibitors); Potency, µM (highest dose often 46.2 µM), without a hit: top-dose activity change, negative = growth inhibition, most hits filed as inhibitors; hit rate 12% among 420,000; chicken DT40 Tdp1-/-;hTDP1 cells + 20 nM CPT, ATP luminescence, 48 h; AID 686979; further: potency means the concentration at half of the fitted maximal effect; nearly all actives have a fitted effect of over 55% in size
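Chicken DT40 Tdp1-/- cells complemented with human TDP1, 400 cells/well, exposed to compounds plus 20 nM camptothecin for at least 48 h at 37 C; viability read as ATP content by CellTiter-Glo luminescence.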
HT1080-NT tox: kills 2HG-producing HT-1080-NT fibrosarcoma cells; HT-1080-NT fibrosarcoma viability, CellTiter-Glo ATP luminescence, 48 h; hit rate 1.6% among 360,000; Potency, µM (series often up to 46.1 µM), without a hit: top-dose activity, negative = less viability, hits mostly cytotoxic;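 further: NT is the 2HG producing partner of a matched IDH1 knockdown line; potency means the concentration at half of the fitted maximal effect; 0% = DMSO-treated cells and -100% = media-only wells without cells; nearly all actives have a fitted effect of over 55% in size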
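750 cells/well, RPMI + 5% FBS; 2 h settle, compound pin-transfer, 48 h at 37 degrees C. CellTiter-Glo 10 min RT, luminescence. Normalized to DMSO and media-only wells.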
HT1080 IDH1KD tx: HT-1080 IDH1 knockdown cell toxicity (counter line). hit rate 2% among 360,000. Potency, µM (doses to about 46.1 µM), inactives show at the top dose activity, negative = toxicity, most hits filed as cytotoxic. HT-1080 IDH1 knockdown viability, ATP luminescence, 48 h;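 further: potency means the concentration at half of the fitted maximal effect; 0% = DMSO wells and -100% = cell-free medium wells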
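Luminescent ATP read-out (CellTiter-Glo, 10 min at room temperature) after 48 h compound exposure at 37 °C gave viability of IDH1-knockdown HT-1080 cells. Activity was normalised to DMSO and cell-free wells, then fitted as concentration-response curves.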
TDP1 cell noCPT: qHTS for Inhibitors of human tyrosyl-DNA phosphodiesterase 1 (TDP1): qHTS in cells in absence of CPT; DT40 Tdp1-/- hTDP1 cells, no CPT, ATP luminescence, 48 h; Potency, µM (series often up to 46.2 µM), inactives show top-dose activity change, negative = growth inhibition, actives largely listed as inhibitors; hit rate 15% among 420,000; further: potency means the concentration at half of the fitted maximal effect; nearly all actives have a fitted effect of over 55% in size
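Seeded 400 DT40-hTDP1 cells/well (vehicle DMSO, no 20 nM CPT); pinned compounds; ≥48 hr at 37 °C; CellTiter-Glo luminescence as viability measure.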
Starred values were filed as active, the others as inactive; i = inactive; ? = inconclusive; . = not tested or not shown; [ ] = dose if it differs, or a comment. Unless noted, the call rests on the fitted dose curve; in most records, active means well fitted curve in the direction sought with a large enough effect; inconclusive means small, poorly fitted or top-dose-only effect, or another doubt; inactive means no such curve, though single readings can be large; an effect the other way counts as inactive or inconclusive. Unless noted, on the % scale 0 is the no-effect control and ±100 the full control effect.

SMILES	IL1B secr inh	DT40 TDP1 CPT	HT1080-NT tox	HT1080 IDH1KD tx	TDP1 cell noCPT
CC(=O)N1c2ccc(S(=O)(=O)NCCC(=O)Nc3ccc(C)c(F)c3)cc2CC1C (centres undefined)	54.5	?	1.4%	-4.9%	20.6µM*
Nc1nc2cc(Cl)c(Br)cc2o1	12.2	-0.9%	19.6%	25.3%	-12.4%
NC(=O)NC(=O)COC(=O)CC12CC3CC(CC(C3)C1)C2	12.8	-12.2%	-2.8%	-6.0%	-4.4%
O=C(NCc1ccccc1Cl)c1ccc(CS(=O)Cc2ccc(Cl)cc2)o1 (centres undefined)	-18.3	-2.0%	-3.6%	-13.4%	3.7%
COC(=O)[C@@H]1CCCN1C(=O)c1cc(NC(=O)C2CCC2)c2c(c1)nc(-c1ccncc1)n2C	.	-20.7%	.	.	-13.0%
CC1CCCCN1C(=O)COC(=O)CNC(=O)c1ccc(Cl)cc1Cl (centres undefined)	13.2	1.1%	9.5%	2.0%	14.7%
O=C(O)c1cccc(Nc2nc3ccccc3nc2NS(=O)(=O)c2ccccc2)c1	20.4	-19.7%	1.0%	-0.7%	-1.4%
CCN(CC)CC(=O)Nc1ccc(-c2nc3cc(NC(=O)CN(CC)CC)ccc3o2)cc1	-13.1	20.6µM*	-2.7%	-2.9%	18.4µM*
COc1cc(CNc2ccccc2Oc2cc(=O)n(C)c(=O)n2C)cc(OC)c1OC	23.2	?	1.1%	0.2%	?
CC(=O)Oc1cccc(/C=C2\C=C(c3ccc(C)cc3)OC2=O)c1	-9.2	18.4µM*	4.7%	3.9%	?
COc1ccccc1NC(=O)N1CCc2c([nH]c3ccccc23)C1C(F)(F)F (centres undefined)	-60.5*	-30.0%	-20.4%	-9.9%	-28.0%
CC(/C=C/c1ccc2c(c1)OCO2)=N/NC(=O)c1ccc(C)nc1	i	?	-19.2%	-25.6%	23.1µM*
COc1ccc(/C=C/CN2CCC(CO)(Cc3ccccc3Cl)CC2)cc1	-79.2*	?	23.1µM*	23.1µM*	14.6µM*
CN(C(=O)COC(=O)c1ccccc1Nc1ccccc1)c1c(N)n(Cc2ccccc2)c(=O)[nH]c1=O	-63.3*	?	?	?	16.4µM*
CCOc1ccc(NC(=O)CCS(=O)(=O)c2ccc3nc(C)sc3c2)cc1	.	-0.2%	.	.	-1.8%
COc1ccccc1Cc1c(C2CCCCC2)nc2c3ccccc3ccn12	26.1	?	3.8%	-18.3%	?
Cc1ccc(NC(=S)N(C)C(c2ccccc2)c2ccccc2)cc1C	-1.5	?	?	-1.4%	23.1µM*
Cn1c(=O)c2c(nc(NCc3ccccc3)n2C)n(C)c1=O	17.3	?	-5.4%	3.3%	-18.2%
Cc1ccc(NC(=O)CCCn2c(=O)c3cccn3c3ccccc32)cc1C	.	16.4µM*	.	.	11.6µM*
C#CC(=O)N(c1ccc(OC)c(OC)c1)C(C(=O)NC1CCCC1)c1cccs1 (centres undefined)	-105.6*	0.731µM*	0.116µM*	0.581µM*	0.651µM*
CCOc1ccc(NC(=O)CN(C)C(=O)CCNC(=O)c2ccc(Br)cc2)cc1OCC	-8.3	-8.8%	1.2%	0.4%	-19.4%
Cc1ccc(F)cc1C(=O)N1CCCCC1c1cc(C(=O)NC(C)C)no1 (centres undefined)	-55.7*	-1.0%	8.2%	0.8%	-27.0%
CSc1cccc(N2CC(C(=O)Nc3cccc(S(=O)(=O)N4CCCC4)c3)CC2=O)c1 (centres undefined)	5.8	20.6µM*	-0.4%	-9.2%	14.6µM*
O=S(=O)(c1ccccc1)N1CCC(O)(CSc2ccc(Cl)cc2)CC1	?	?	?	-14.8%	25.9µM*
C=CCn1c(=O)c2ccccc2n2c(SCC(=O)NCC)nnc12	0.0	-6.8%	7.0%	10.3%	3.1%
SMILES	IL1B secr inh	DT40 TDP1 CPT	HT1080-NT tox	HT1080 IDH1KD tx	TDP1 cell noCPT
COc1ccc(CNC(=O)CCc2nc3cccnc3n2Cc2ccccc2)cc1	.	?	.	.	-28.4%
CC1=C(C)CC(C(=O)NCc2c(F)cccc2Cl)C(C(=O)O)C1 (centres undefined)	28.4	8.8%	14.0%	17.8%	-1.0%
Cn1c(N)c(C(=O)COC(=O)c2ccc(-c3ccccc3)cc2)c(=O)n(C)c1=O	18.7	?	12.4%	3.8%	?
Cc1c(C(=O)N(C)CC2CCCN(C)C2)cnn1-c1nccc(-c2ccco2)n1 (centres undefined)	.	3.4%	.	.	1.2%
CC(C)(C)S(=O)N1Cc2cc(C(=O)NCc3ccc4c(c3)OCO4)nc(-c3cccc(-c4cc5ccccc5o4)c3)c2[C@@H]1CCO (some centres undefined)	-22.5	?	23.1µM*	?	?
CC(C)C(=O)N(Cc1cc2ccccc2[nH]c1=O)C(C)(C)C	10.8	-17.8%	21.1%	2.4%	20.6µM*
COc1ccc(Cc2c(-c3ccc(Cl)cc3)nc3c(C)cc(Br)cn23)c(C)c1	54.0	23.1µM*	?	?	20.6µM*
COc1ccc2oc(=O)c(C(=O)NCc3ccccc3)cc2c1	-17.2	?	0.8%	1.9%	-10.4%
O=C(N/N=C/c1cccc2ccccc12)c1n[nH]c2c1CCCC2	59.9	4.61µM*	1.46µM*	1.46µM*	4.11µM*
CC(C)(C)c1cc(NC(=O)Nc2ccccc2)no1	-53.8*	?	7.5%	3.2%	-24.1%
COc1cccc(-c2nc(-c3ccccc3)nc(N3CCN(C)CC3)c2C#N)c1	-61.3*	?	?	?	?
N#Cc1c(Nc2ccc(Cl)cc2)s[nH]c1=O	-72.5*	14.6µM*	-5.7%	?	11.6µM*
CCOc1ccccc1/C=N/NC(=O)c1cccc(S(=O)(=O)N(CC)CC)c1	-1.0	16.5%	5.9%	13.0%	-19.0%
Cc1ccccc1N1C(=O)C(Oc2ccc(Cl)cc2)C1CNC(C)(C)C (centres undefined)	-55.1*	?	-12.0%	-10.3%	?
CCOCCn1c(=O)c2c(nc3n2CCN3c2ccc(CC)cc2)n(C)c1=O	53.7	14.6µM*	-0.4%	1.2%	?
O=C1C=CC(=O)N1c1cccc(-c2ccccc2)c1	-65.0*	0.651µM*	20.6µM*	?	0.731µM*
CCCC(C(=O)NCc1ccco1)N(C(=O)CNS(=O)(=O)c1ccccc1)c1ccccc1OC (centres undefined)	7.7	?	11.2%	11.9%	?
CC(=O)OC1CC(OC(C)=O)[C@]2(C)C(CC(=O)[C@]3(C)C2CC[C@@]2(C)C(C(=O)O)OC(=O)C4OC423)C1(C)C (some centres undefined)	.	5.7%	.	.	2.8%
COC(=O)C1(C)NC(c2ccc(O)cc2)C2C(=O)N(c3ccc(C)cc3)C(=O)C21 (centres undefined)	22.1	12.1%	16.0%	6.3%	8.4%
CC1=Nc2cc(C(=O)NCC3CCCO3)ccc2Sc2ccc(C)cc21 (centres undefined)	5.6	0.581µM*	7.9%	?	0.92µM*
Cc1ccc(NC(=O)CSc2nc3nccnc3c(=O)n2CCc2c[nH]c3ccccc23)c(C)c1	.	11.6µM*	.	.	11.6µM*
COc1ccccc1-c1nc(N2CCOCC2)c2ccccc2n1	.	-2.3%	.	.	-26.5%

High-throughput results (PubChem)
